From PubChem BioAssay (NCATS)
Several values for one entry are separate records, joined by “and”; a condition that tells them apart may be missing. Identical values can stand only once. Records with an inconclusive call do not appear. A call without a number means that no potency is given here. Activity calls are given as the source filed them. Unless noted, calls come from the whole dose curve; as a rule, active = well fitted curve in either direction with a large enough effect (not every such curve was filed as active); inconclusive = small, poorly fitted or top-dose-only effect, or another doubt; inactive = flat fitted curve, though single readings scatter.

Tested on: not listed separately
Test: Stat Signaling Pathway (AID 446);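 note: ME-180 cervical cancer cells given 40 pM IL-6 alongside compound; SIE-controlled beta-lactamase reporter measured as 460/530 nm FRET emission ratio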
Details: ME-180 (cervical carcinoma) SIE beta-lactamase reporter, IL-6 stimulated, 5 h; series mostly up to 17.2 µM
Summary of the method: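 Normalization used AC90 stimulation (300 pM IL-6) and AC90 inhibition (125 nM pan-JAK inhibitor at 40 pM IL-6). The underlying signal is SIE-driven beta-lactamase in ME-180 cells after 5 h IL-6 exposure with compound.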
For C[N+](C)(C)CCOC(N)=O, the outcome was “inactive”. In the case of c1ccc2c(c1)CCCC2C1=NCCN1 (stereo unspecified), the outcome is reported as “inactive”. For C[C@]12CCC(=O)C=C1CC[C@@H]1[C@@H]2C(=O)C[C@@]2(C)[C@H]1CC[C@]2(O)C(=O)CO, the outcome was “inactive”. In the case of C[N+](C)(C)CCCCCCCCCC[N+](C)(C)C, the outcome is reported as “inactive”. With CNCCCN1c2ccccc2CCc2ccccc21 the outcome was “inactive”. In the case of CN(C(=O)CCCOc1ccc2[nH]c(=O)ccc2c1)C1CCCCC1, the outcome is reported as “inactive”. In the case of COc1cc(C(=O)OCCCN2CCCN(CCCOC(=O)c3cc(OC)c(OC)c(OC)c3)CC2)cc(OC)c1OC, the outcome is reported as “inactive”. With C[C@]12C=CC(=O)C=C1CC[C@H]1[C@@H]3C[C@@H](O)[C@](O)(C(=O)CO)[C@@]3(C)C[C@H](O)[C@@]12F the outcome was “inactive”. In the case of CCCN(CCC)C(=O)C(CCC(=O)O)NC(=O)c1ccccc1 (stereo unspecified), the outcome is reported as “inactive”. For COCCOC(=O)C1=C(C)NC(C)=C(C(=O)OC(C)C)C1c1cccc([N+](=O)[O-])c1 (stereo unspecified), the outcome was “inactive”. With CCn1cc(C(=O)O)c(=O)c2cc3c(cc21)OCO3 the outcome was “inactive”. In the case of O=C(CCCN1CCC(O)(c2cccc(C(F)(F)F)c2)CC1)c1ccc(F)cc1, the outcome is reported as “inactive”. For C(=C\c1ccccc1)/CN1CCN(C(c2ccccc2)c2ccccc2)CC1, the outcome was “inactive”. With COCCc1ccc(OCC(O)CNC(C)C)cc1 (stereo unspecified) the outcome was “inactive”. For FC(F)(F)c1ccccc1-n1ccnc1, the outcome was “inactive”. In the case of C[C@]12CCC(=O)C=C1CC[C@@H]1[C@@H]2CC[C@@]2(C)[C@H]1CC[C@]2(O)C(=O)CO, the outcome is reported as “inactive”. In the case of OC(CCN1CCCCC1)(c1ccccc1)C1CCCCC1 (stereo unspecified), the outcome is reported as “inactive”. With Cc1scc2c1N(C(=O)CN1CCN(C)CC1)c1ccccc1NC2=O the outcome was “inactive”. For CCOC(=O)c1cnc2c(cnn2CC)c1NN=C(C)C, the outcome was “inactive”. For C=CCc1ccccc1OCC(O)CNC(C)C (stereo unspecified), the outcome was “inactive”. With Cc1nnc(SCC2=C(C(=O)O)N3C(=O)[C@@H](NC(=O)Cn4cnnn4)[C@H]3SC2)s1 the outcome was “inactive”. With CC1=C(C)C(=O)C(CCCCC#CCCCC#CCO)=C(C)C1=O the outcome was “inactive”. For CCOC(=O)C1=C(C)NC(C)=C(C(=O)OC)C1c1cccc(Cl)c1Cl (stereo unspecified), the outcome was “inactive”. For CC(=O)OC(C)C[N+](C)(C)C (stereo unspecified), the outcome was “inactive”. With CC(=O)OCC1=C(C(=O)O)N2C(=O)[C@@H](NC(=O)Cc3cccs3)[C@H]2SC1 the outcome was “inactive”. For Fc1ccc(C(c2ccc(F)cc2)N2CCN(C/C=C/c3ccccc3)CC2)cc1, the outcome was “inactive”. In the case of COCCCC/C(=N\OCCN)c1ccc(C(F)(F)F)cc1, the outcome is reported as “inactive”. With Brc1c(NC2=NCCN2)ccc2nccnc12 the outcome was “inactive”. In the case of CCN(CC)CCNC(=O)c1ccc(NC(C)=O)cc1, the outcome is reported as “inactive”. In the case of CO[C@@]1(NC(=O)CSCC#N)C(=O)N2C(C(=O)O)=C(CSc3nnnn3C)CS[C@@H]21, the outcome is reported as “inactive”. In the case of COc1ccc(CCN(C)CCCC(C#N)(c2cc(OC)c(OC)c(OC)c2)C(C)C)cc1OC (stereo unspecified), the outcome is reported as “inactive”. With CC(C)(C)NCC(O)c1cc(O)cc(O)c1 (stereo unspecified) the outcome was “inactive”. In the case of C[C@H](CS)C(=O)N1CCC[C@H]1C(=O)O, the outcome is reported as “inactive”. In the case of CN(C)[C@@H]1C(=O)C(C(N)=O)=C(O)[C@@]2(O)C(=O)C3=C(O)c4c(O)ccc(Cl)c4[C@@H](O)[C@H]3C[C@@H]12, the outcome is reported as “inactive”.

Target: Glucocorticoid receptor (Homo sapiens) (UniProt P04150)
Sequence (P04150 whole entry, looked up): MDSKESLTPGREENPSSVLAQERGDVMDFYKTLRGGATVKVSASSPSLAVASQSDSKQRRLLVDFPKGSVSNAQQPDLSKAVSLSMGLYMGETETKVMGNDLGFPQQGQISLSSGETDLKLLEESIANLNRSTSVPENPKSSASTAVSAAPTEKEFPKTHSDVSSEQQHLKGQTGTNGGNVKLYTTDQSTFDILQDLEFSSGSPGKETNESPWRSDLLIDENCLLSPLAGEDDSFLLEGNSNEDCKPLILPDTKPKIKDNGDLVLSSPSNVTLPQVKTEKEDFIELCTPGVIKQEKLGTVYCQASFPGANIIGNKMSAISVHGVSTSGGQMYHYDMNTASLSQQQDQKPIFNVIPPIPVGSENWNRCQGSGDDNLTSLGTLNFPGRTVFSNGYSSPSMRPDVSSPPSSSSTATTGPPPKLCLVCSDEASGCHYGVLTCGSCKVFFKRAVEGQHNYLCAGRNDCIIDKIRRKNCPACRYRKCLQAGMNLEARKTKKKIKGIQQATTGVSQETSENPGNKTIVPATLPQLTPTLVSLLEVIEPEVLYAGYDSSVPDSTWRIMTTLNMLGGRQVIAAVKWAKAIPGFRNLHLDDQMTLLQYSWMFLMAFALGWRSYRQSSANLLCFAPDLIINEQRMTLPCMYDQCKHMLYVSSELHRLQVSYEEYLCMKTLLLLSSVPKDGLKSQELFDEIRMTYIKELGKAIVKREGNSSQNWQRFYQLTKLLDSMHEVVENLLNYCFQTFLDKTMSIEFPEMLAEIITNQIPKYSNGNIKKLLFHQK
Test: GR-GFP Redistribution (AID 450;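 active = compounds whose dose series gives a full or clear partial fitted curve of increased nuclear translocation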; note: potency is the fitted concentration of half-maximal effect)
Details: U2OS GR-GFP nuclear translocation, laser cytometry, 2 h
With C[C@]12CCC(=O)C=C1CC[C@@H]1[C@@H]2C(=O)C[C@@]2(C)[C@H]1CC[C@]2(O)C(=O)CO the Potency was 0.818 µM (active). With C[N+](C)(C)CCCCCCCCCC[N+](C)(C)C the Potency was > 46 µM (inactive) and > 20.6 µM (inactive). For CN(C(=O)CCCOc1ccc2[nH]c(=O)ccc2c1)C1CCCCC1, the Potency was > 46 µM (inactive). In the case of COc1cc(C(=O)OCCCN2CCCN(CCCOC(=O)c3cc(OC)c(OC)c(OC)c3)CC2)cc(OC)c1OC, the Potency is reported as > 46 µM (inactive) and > 20.6 µM (inactive). For C[C@]12C=CC(=O)C=C1CC[C@H]1[C@@H]3C[C@@H](O)[C@](O)(C(=O)CO)[C@@]3(C)C[C@H](O)[C@@]12F, the Potency was 0.148 µM (active). With CCCN(CCC)C(=O)C(CCC(=O)O)NC(=O)c1ccccc1 (stereo unspecified) the Potency was > 20.6 µM (inactive). For COCCOC(=O)C1=C(C)NC(C)=C(C(=O)OC(C)C)C1c1cccc([N+](=O)[O-])c1 (stereo unspecified), the Potency was > 20.6 µM (inactive). With O=C(CCCN1CCC(O)(c2cccc(C(F)(F)F)c2)CC1)c1ccc(F)cc1 the Potency was > 46 µM (inactive). With COCCc1ccc(OCC(O)CNC(C)C)cc1 (stereo unspecified) the Potency was > 20.6 µM (inactive). For FC(F)(F)c1ccccc1-n1ccnc1, the Potency was > 46 µM (inactive). For C[C@]12CCC(=O)C=C1CC[C@@H]1[C@@H]2CC[C@@]2(C)[C@H]1CC[C@]2(O)C(=O)CO, the Potency was 0.0458 µM (active). With CC1=C(C)C(=O)C(CCCCC#CCCCC#CCO)=C(C)C1=O the Potency was > 46 µM (inactive) and > 20.6 µM (inactive). In the case of CCOC(=O)C1=C(C)NC(C)=C(C(=O)OC)C1c1cccc(Cl)c1Cl (stereo unspecified), the Potency is reported as > 20.6 µM (inactive). With CC(=O)OC(C)C[N+](C)(C)C (stereo unspecified) the Potency was > 20.6 µM (inactive). For CC(=O)OCC1=C(C(=O)O)N2C(=O)[C@@H](NC(=O)Cc3cccs3)[C@H]2SC1, the Potency was > 20.6 µM (inactive). In the case of Fc1ccc(C(c2ccc(F)cc2)N2CCN(C/C=C/c3ccccc3)CC2)cc1, the Potency is reported as > 20.6 µM (inactive). In the case of COCCCC/C(=N\OCCN)c1ccc(C(F)(F)F)cc1, the Potency is reported as > 20.6 µM (inactive). In the case of Brc1c(NC2=NCCN2)ccc2nccnc12, the Potency is reported as > 46 µM (inactive) and > 20.6 µM (inactive). With CCN(CC)CCNC(=O)c1ccc(NC(C)=O)cc1 the Potency was > 46 µM (inactive) and > 20.6 µM (inactive). In the case of CO[C@@]1(NC(=O)CSCC#N)C(=O)N2C(C(=O)O)=C(CSc3nnnn3C)CS[C@@H]21, the Potency is reported as > 20.6 µM (inactive). In the case of COc1ccc(CCN(C)CCCC(C#N)(c2cc(OC)c(OC)c(OC)c2)C(C)C)cc1OC (stereo unspecified), the Potency is reported as > 20.6 µM (inactive). With CN(C)[C@@H]1C(=O)C(C(N)=O)=C(O)[C@@]2(O)C(=O)C3=C(O)c4c(O)ccc(Cl)c4[C@@H](O)[C@H]3C[C@@H]12 the Potency was > 20.6 µM (inactive).
